This is a sample that favours compounds with a hit; in the whole collection about 1.1% have one here.
S1P2 blocker – antagonists of human S1P2 receptor | cell-based S1P2 antagonist assay, inhibition at 5 uM | inhibition, % at 5 µM | 0.21% of 97,000 active | O95136 | AID 736; in the data active = inhibition above about 45%;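 note: CRE beta-lactamase reporter cells expressing human S1P2 stimulated with S1P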
Target sequence (O95136 whole entry, looked up): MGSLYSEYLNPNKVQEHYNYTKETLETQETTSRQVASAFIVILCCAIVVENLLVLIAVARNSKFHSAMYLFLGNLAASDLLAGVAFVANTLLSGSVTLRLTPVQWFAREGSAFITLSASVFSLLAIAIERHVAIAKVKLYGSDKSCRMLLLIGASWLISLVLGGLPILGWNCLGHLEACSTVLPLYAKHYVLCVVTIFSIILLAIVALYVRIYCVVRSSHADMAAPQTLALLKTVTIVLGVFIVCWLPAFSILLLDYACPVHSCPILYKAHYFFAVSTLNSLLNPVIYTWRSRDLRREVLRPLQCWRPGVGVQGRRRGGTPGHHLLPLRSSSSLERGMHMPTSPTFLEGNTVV
GALR2 ag – GALR2 (human) receptor agonism. GALR2-expressing cells, agonist activation read-out. 0.48% of 140,000 active. O43603. activation, % (no concentration beside the values); in the data active = activation above about 5%, passing the limit was not always enough
GALR2 antag – blocks the human galanin receptor 2. GALR2-expressing cells, antagonist mode. inhibition, % at 4 µM. 0.39% of 140,000 active; in the data active = inhibition above about 27%;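 note: cells stimulated with galanin 1-16 at roughly its EC80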
S1P2 ag – activates the human S1P2 receptor; O95136; activation, % at 4.5 µM; AID 729; S1P2-expressing cell line, agonist reporter read-out; 0.46% of 97,000 active; in the data active = activation above about 16%
GALR2 ag confirm – GALR2 (human) agonism confirmed; shares compounds with GALR2 ag; GALR2-expressing cells, agonist activation; activation, % at 5.6 µM; 10% of 460 active; in the data active = activation above about 8.4%
BLA act counter – beta-lactamase activation, GALR2 counterscreen; activation, % at 5.6 µM; AID 865; shares compounds with GALR2 ag; 10% of 460 active; CHO NFAT-bla reporter, beta-lactamase FRET activation;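 active = activation above the screen-wide mean activation plus 3 SD, cut at about 8% in these data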
Hits are given with their value; – = inactive; · = not tested or not shown.

SMILES	S1P2 blocker	GALR2 ag	GALR2 antag	S1P2 ag	others
CCC(C)NC(=O)c1c(N)n(CCCOC)c2nc3ccccc3nc12 (stereo not given)	–	16	–	25
Cc1ccsc1-c1nc(CSCC(=O)N2CCC3(CC2)OCCO3)c(C)o1	–	–	–	–
COCCNP(=O)(c1ccccc1)c1nc2ccccc2s1 (stereo not given)	–	12	–	–	GALR2 ag confirm=–;BLA act counter=–
Nc1c(C(=O)NCCc2ccccc2)c2nc3ccccc3nc2n1CCN1CCOCC1	–	25	–	31
CCC(=O)O[C@@H]1[C@@H](OC(C)=O)[C@@]2(O)C(C[C@H](O)C2(C)C)[C@](C)(O)[C@H]2CC[C@@H]3[C@@H](O)[C@]12C[C@@]3(C)O (stereo not given in full)	·	–	–	·
CCC(C)NC(=O)c1c(N)n(CC2CCCO2)c2nc3ccccc3nc12 (stereo not given)	·	–	–	·
C[C@@H]1C2C[C@@]34COC(=O)C3=CC=C[C@H]4[C@@]13C[C@H](c1ccoc1)O[C@@H]3O2	·	–	–	·
NP(=O)(OCC(F)(F)F)Oc1ccccc1 (stereo not given)	–	–	–	–
Cc1ccc(OP(=O)(NCc2ccccc2)Oc2ccc(C)cc2)cc1	·	–	–	·
Clc1ccc(C(c2ccccc2)c2ncc[nH]2)cc1 (stereo not given)	·	–	–	·
C=CCn1c(O)c(C(CC)=NCCc2ccccc2)c(=O)[nH]c1=O	–	12	–	–	GALR2 ag confirm=–;BLA act counter=–
CC(C)Oc1cc(-n2c(=S)[nH]c3ccccc3c2=O)c(Cl)cc1Cl	–	–	–	–
CCCCn1c(N)c(C(=O)NCc2cccs2)c2nc3ccccc3nc21	–	36	–	18
COc1ccc(Cn2c(N)c(C(=O)NCc3ccco3)c3nc4ccccc4nc32)cc1	–	13	–	–	GALR2 ag confirm=8.6;BLA act counter=16
CCCCCCn1c(N)c(C(=O)NCCN2CCOCC2)c2nc3ccccc3nc21	–	20	–	29
C=CCN1C(=O)NC(=O)/C(=C/c2cccn2C)C1=O	–	–	–	–
S=C1NCCN1	·	–	–	·
CCCCCn1c(N)c(C(=O)NCc2cccs2)c2nc3ccccc3nc21	–	–	–	–
CCC(C)NC(=O)c1c(N)n(Cc2ccc3c(c2)OCO3)c2nc3ccccc3nc12 (stereo not given)	–	84	–	140
Nc1c(C(=O)NCc2ccco2)c2nc3ccccc3nc2n1Cc1ccccc1	·	5.1	–	·
CCCNC(=O)c1c(N)n(CC2CCCO2)c2nc3ccccc3nc12 (stereo not given)	–	–	–	–
NC(=O)Nc1ccc(C(=O)OCC(=O)Nc2ccc(Cl)cc2C(=O)c2ccccc2)cc1	·	–	–	·
CCCCNC(=O)c1c(N)n(Cc2ccc3c(c2)OCO3)c2nc3ccccc3nc12	–	6.8	–	38
CCCCOCCCn1c(N)c(C(=O)OCCOC)c2nc3ccccc3nc21	–	–	–	–
CN(C)C(=O)Oc1ccc(OCc2nc3ccccc3[nH]2)cc1	·	–	–	·
SMILES	S1P2 blocker	GALR2 ag	GALR2 antag	S1P2 ag	others
COc1cc(/C=C(/C)[N+](=O)[O-])ccc1OCc1ccccc1Cl	·	11	–	·	GALR2 ag confirm=–;BLA act counter=–
CC/C(=C\C=C\[C@@H]1C=C[C@@H]2CCC[C@H]2[C@@H]1C(=O)c1ccc[nH]1)[C@@H]1O[C@@H]([C@@H](C)C(=O)O)CC[C@@H]1C	–	–	–	–
O=C(CCCN1CCC2(CC1)C(=O)NCN2c1ccccc1)c1ccc(F)cc1	·	16	–	·	GALR2 ag confirm=8.8;BLA act counter=14
CCCCCn1c(N)c(C(=O)NCCN2CCOCC2)c2nc3ccccc3nc21	–	–	–	16
COc1cccc(C2(O)CCSCC2CN(C)C)c1 (stereo not given)	·	–	–	·
Nc1c(C(=O)NCc2ccco2)c2nc3ccccc3nc2n1Cc1ccc(F)cc1	–	28	–	48
CC1CCN2c3nc4ccccn4c(=O)c3CC3(C(=O)N(C)C(=O)N(C)C3=O)C2C1 (stereo not given)	–	–	–	–
CCCCn1c(N)c(C(=O)NCCN2CCOCC2)c2nc3ccccc3nc21	–	–	–	–
O=C1NC(=O)N(c2ccccc2)C(=O)/C1=C/c1ccc(Sc2ccccc2)o1	47	–	–	–
COc1ccc(C[C@@H]2c3cc(O)c(OC)cc3CCN2C)cc1O	·	–	–	·
COCCCn1c(N)c(C(=O)NCCC(C)C)c2nc3ccccc3nc21	–	33	–	29
COc1ccc(CCNC(=O)c2c(N)n(CCN3CCOCC3)c3nc4ccccc4nc23)cc1	–	–	–	27
COP(=S)(OC)SCN1C(=O)c2ccccc2C1=O	–	–	–	–
Cc1ccccc1N1C(=O)CC(=O)N(c2ccccc2C)C1=O	·	–	–	·

High-throughput results (PubChem BioAssay)
